Results on 55 compounds are retold here after ChEMBL document CHEMBL4513216, “Probing the Open Global Health Chemical Diversity Library for Multistage-Active Starting Points for Next-Generation Antimalarials” (ACS Infect Dis, 2020).

About 8,600 (12%) of roughly 69,000 compounds showed an effect of 50% or more. Many of the other results were omitted from the sample, so strong results are more common in it than they were.

For this test, the system named is Plasmodium berghei. In words: Screen against P. berghei liver stage (PbLuc), transformed with Luciferase, at 10uM. Type of test: functional, HepG2. The following applies: tested at 10 uM.
Consider `N[C@@H]1CC[C@@H](Nc2nccc(CCC(F)(F)F)n2)C1`, for which the INHIBITION is 7.4%.

Take `Cc1cn(-c2ccccc2)nc1NS(=O)(=O)c1ccc(C(=O)O)cc1`: the INHIBITION was determined as 20.9%.

`Cc1nnc(NC(=O)NCc2ccoc2)s1`: the INHIBITION is recorded as -19.9%.

Take `COc1ccc(CN2CCC(c3nnc(-c4scnc4C)o3)CC2)cc1`: the INHIBITION was 54.5%.

Regarding `CC(=O)N1CCN(Cc2ccco2)CC2(CC(=O)N(C)C2)C1` (stereo not given), the INHIBITION is 19.8%.

On to `c1ncn(CC2CCCN(CC3CCCCC3)C2)n1` (stereo not given), for which the INHIBITION was determined as -1.75%.

For the compound `O=C(CN1CCCC1Cn1cncn1)Nc1cccnc1` (stereo not given), the INHIBITION is listed as -9.86%.

Take `COc1cc(CNCc2ccc(-n3nc(C)cc3C)nc2)cc(OC)c1`: the INHIBITION was -10.193%.

`Cc1c(C)n(CC(O)CN2CCCCCC2)c2c(Cl)cccc12` (stereo not given): the INHIBITION worked out at -48.6%.

In the case of `CCC(CC)NC(=O)c1ccc2nnc(C3CCN(C(C)=O)C3)n2c1` (stereo not given), the INHIBITION stood at 50.7%.

Turning to `O=C(CCc1ccco1)N1CCc2[nH]nc(COc3ccccc3)c2C1`, the INHIBITION is listed as 32.7%.

As to `CNC(=O)COc1cccc(CNC(=O)c2c(C)noc2C(C)C)c1`, the INHIBITION turned out to be 37.4%.

For `O=C(NCC1CC1)C1CN(Cc2ccncc2)Cc2ccnn2C1` (stereo not given), the INHIBITION was -2.35%.

Turning to `CC(C)(N)CNS(=O)(=O)Cc1cccc2cccnc12`, the INHIBITION is reported as 2.66%.

For the compound `CC(C)COCC1CN(Cc2cnn(C)c2)Cc2ncn(C)c21` (stereo not given), the INHIBITION is 28.3%.

In the case of `CC1CCCN(c2ncc(-c3ccccc3F)c(-c3nccn3C)n2)C1` (stereo not given), the INHIBITION amounted to 75.45%.

`CN1CCN(Cc2cnn(-c3ccccc3Cl)c2)[C@H]2CS(=O)(=O)C[C@H]21`: the INHIBITION amounted to -54.8%.

Regarding `O=C(NCc1cc2n(n1)CCCN(Cc1ccc(CO)o1)C2)C1CCC1`, the INHIBITION worked out at 11.8%.

Consider `CC(C)OCCCNC(=O)CN1CCN(c2nccs2)CC1`, for which the INHIBITION was -20.5%.

In the case of `Clc1ccc(CN(CCN2CCOCC2)Cc2cccnc2)cc1Cl`, the INHIBITION was 8.12%.

Regarding `COc1ccc(-c2cccc(CC3(C(=O)O)CCOCC3)c2)cc1`, the INHIBITION came out at 29.2%.

As to `O=C(c1cc(C2CC2)[nH]n1)N1CCN(Cc2ccc3c(c2)OCO3)CC1`, the INHIBITION is recorded as 9.54%.

Turning to `CCn1cc(CN2CCCC(COc3ccccc3F)C2)cn1` (stereo not given), the INHIBITION turned out to be 69.3%.

As for `Cc1[nH]c2c(C)ccc(C)c2c1CC(=O)NCCNc1cccnc1`, the INHIBITION came to -17.2%.

In the case of `CC(C)N1CC[C@@H]2[C@H](COCC3CC3)CN(C)C(=O)[C@@H]2CC1`, the INHIBITION is recorded as 10.5%.

As to `Cn1cccc1C(=O)N1CCC2(CCN(C(=O)c3cccnc3)C2)CC1`, the INHIBITION amounted to 37.6%.

Turning to `COc1ccc(C)cc1CN1CCOC(Cn2nc(C)nc2C)C1` (stereo not given), the INHIBITION worked out at -10.6%.

In the case of `CC(C)c1nnc2n1CC(CNC/C=C/c1ccccc1)CC2` (stereo not given), the INHIBITION is reported as 51.3%.

As for `COc1c(CNC2CCCN(c3ncccn3)C2)c(C(C)C)nn1C` (stereo not given), the INHIBITION was 42.9%.

Turning to `COc1ccc(C(C(=O)O)N2CCN(C3CCCC3)CC2)cc1C` (stereo not given), the INHIBITION turned out to be 43%.

As for `Cc1cccc(NCc2nn(C)c(=O)[nH]2)c1`, the INHIBITION is 59.8%.

For the compound `COCc1nc(C(=O)N2CCCC(n3cccn3)C2)cs1` (stereo not given), the INHIBITION was found to be 17.8%.

On to `CCOc1cc(=O)n2c(c1C(=O)OCc1ccc(F)cc1)CCCC2`, for which the INHIBITION turned out to be -3.77%.

`O=C(c1cc[nH]n1)N1CCc2onc(COc3cccnc3)c2C1`: the INHIBITION amounted to 67.2%.

In the case of `CCn1nnc2c1C(COCCN(C)C)CN(S(=O)(=O)CC)C2` (stereo not given), the INHIBITION is given as 52.6%.

For the compound `O=C(c1ccc(F)c(Cl)c1)N1C[C@H]2CC[C@@H](C1)N(Cc1ccccc1)C2`, the INHIBITION was 68.5%.

On to `CCOC(=O)Cn1c(=O)[nH]c2cn(-c3ccccc3)c(=O)n21`, for which the INHIBITION was 7.3%.

For the compound `Cn1ncnc1CNc1ccccc1C(=O)NC(C)(C)C`, the INHIBITION is recorded as 1.2%.

As to `COc1ccccc1OCCN(C)c1cc(C)nc(N)n1`, the INHIBITION is reported as 26.3%.

Turning to `COc1ccc(C(=O)N2CCN(c3cc(CCN)nc(C)n3)CC2)cc1`, the INHIBITION was 38.5%.

As for `COc1ccccc1-n1nc(-c2ccco2)n(CC(N)=O)c1=O`, the INHIBITION is recorded as 30.9%.

For `CC(C)N(Cc1ccccn1)C(=O)CCOc1cccc(F)c1`, the INHIBITION was -1.32%.

As for `CNc1cncc(C2CCCN2C(=O)c2ccc3c(c2)CCC3)n1` (stereo not given), the INHIBITION came to 54.5%.

Turning to `O=C(O)c1c(-c2cncnc2)ncc2c1CCN(Cc1cccnc1)C2`, the INHIBITION is 96.1%.

For the compound `O=c1ccc2c(n1CC1CC1)CCC(NS(=O)(=O)C1CC1)C2` (stereo not given), the INHIBITION is recorded as 14.8%.

Take `O=C1COC2(CCN(Cc3ccoc3)CC2)CN1c1ccsc1`: the INHIBITION is given as 52.9%.

As for `CNc1ncc(CN(C)C(=O)c2cccc(CC3CCNCC3)c2)cn1`, the INHIBITION stood at 19.1%.

Regarding `O=C(c1ccoc1)N1Cc2cnn(CC3CC3)c2C(COCC2CC2)C1` (stereo not given), the INHIBITION worked out at 22.6%.

Consider `Cc1cc(-c2nn3c(C4CCC4)nnc3s2)on1`, for which the INHIBITION was 34.6%.

Consider `CC(C)c1noc(-c2ccc(-n3cnc(C(=O)O)c3)nc2)n1`, for which the INHIBITION amounted to 2.49%.

On to `Cc1nc(NC(=O)NCc2cccnc2NCCN(C)C)sc1C`, for which the INHIBITION is recorded as 37.7%.

Turning to `CS(=O)(=O)c1cncnc1C1CCCN(C(=O)Cc2ccccc2F)C1` (stereo not given), the INHIBITION is listed as 17.985%.

Take `CCN(C(=O)c1ccc2nnc(C3CCN(C(C)=O)C3)n2c1)C(C)C` (stereo not given): the INHIBITION is recorded as 50.3%.

`Cc1cc(C[S+]([O-])CC(=O)NCc2cccc(Cl)c2)no1` (stereo not given): the INHIBITION was 49.8%.

Take `CN(CC(=O)N1CCc2[nH]c3ccc(F)cc3c2C1)CC1OCCO1`: the INHIBITION worked out at 22.9%.
